Compounds without any hit were thinned out: in the full panel of roughly 83,000, 20% have a hit.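 Each cell line was grown in a 96-well plate and treated with one concentration of compound for 48 hours. Values below 10 were considered active.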 The source made the active and inactive calls.
test system: HL-60(TB) leukemia; experiment: NCI-60 one-dose screen, 48 h (100 = growth as untreated, 0 = no growth, -100 = all killed); conditions: 10 µM unless noted

| Structure (SMILES) | growth |
| --- | --- |
| CC[C@]12C=CCN3CC[C@@]4(c5ccc(OC)cc5N(C)[C@H]4[C@@](O)(C(=O)OC)[C@@H]1OC(=O)CCC(=O)O[C@H]1CC[C@H]4[C@@H]5CC[C@H]6CC(=O)CC[C@]6(C)[C@H]5CC[C@]14C)[C@@H]32 | -38.2% (active) |
| CCOc1ccc(N=C(C)Nc2ccc(OCC)cc2)cc1 | 76.4% (inactive) |
| CCOC(=O)C/C(=N\Nc1cc(=O)[nH]c2ccc(OC)cc12)C(=O)OCC | 94% (inactive) |
| Cc1cc2c(-c3nc4ccccc4n3C)c(O)c(O)cc2c(O)c1-c1c(C)cc2c(-c3nc4ccccc4n3C)c(O)c(O)cc2c1O | 76.7% (inactive) |
| c1ccc(-c2oc3ccccc3c2-c2ccccc2)cc1 | 48.5% (inactive) |
| CN1CCN(c2ccc3nc(-c4[nH]ncc4Nc4ncnc5[nH]ccc45)[nH]c3c2)CC1 | -28.6% (active) |
| Fc1ccc(CNCCNc2ncnc3c2cnn3-c2ccccc2)cc1 | 83.1% (inactive) |
| O=C1CSC(=S)N1/N=C/c1ccc(Cl)s1 | 91% (inactive) |
| Cn1c2c(cc(S(=O)(=O)c3ccccc3)c1=O)CCc1c-2cnn1-c1cccc(Cl)c1 | 107% (inactive) |
| Cc1ccc(-c2nc(N3CCCNCC3)c3oc(-c4ccc(C)cc4)nc3n2)cc1 | -69.3% (active) |
| COc1ccc(C(=O)c2cc(OC)c(OC)c(OC)c2)cc1OC(=O)C(Cl)(Cl)Cl | -45.3% (active) |
| Fc1ccc2[nH]cc(-c3nc(-c4ccsc4)cs3)c2c1 | 99.3% (inactive) |
| c1ccc(-c2n(Cc3ccc4ccccc4n3)cc[n+]2Cc2ccc3ccccc3n2)cc1 | -33.1% (active) |
| NC(=S)N/N=C\c1nccc2c(N)cccc12 | -10.4% (active) |
| CC(=O)C1CCC(C)=CC1=O (stereo not given) | 119% (inactive) |
| COc1ccc2c(c1OC)O/C(=C\c1ncc([N+](=O)[O-])n1C)C2=O | -7.92% (active) |
| Cn1ncc2ccc(-c3nc(-c4ccccc4)[nH]c3-c3n[nH]c(=O)n3C3CC3)cc21 | 84.7% (inactive) |
| C=C1CCC2C3(C)COC(c4ccccc4Br)OC3CCC2(C)C1C/C=C1/C(=O)OCC1OC(C)=O (stereo not given) | -48.7% (active) |
| CSC1SCC2C(=O)N(C)C(C(C)C)C(=O)OCC(NC(=O)c3cnc4ccccc4n3)C(=O)NC(C)C(=O)N(C)C1C(=O)N(C)C(C(C)C)C(=O)OCC(NC(=O)c1cnc3ccccc3n1)C(=O)NC(C)C(=O)N2C (stereo not given) | -51.1% (active) |
| O=C(/C=C/C(=O)c1ccccc1)c1ccccc1 | 57.3% (inactive) |
| CC(=O)Nc1nc(C)c(C(=O)N/N=C/c2cccn2C)s1 | 112% (inactive) |
| NC(=O)C1=C[C@H]2[C@H]3C=C[C@@]2(O)C(=O)O[C@@H]3O1 | 41.6% (inactive) |
| c1cc(CNC23CC4CC(CC(C4)C2)C3)cc(C[N+](Cc2cccc(CNC34CC5CC(CC(C5)C3)C4)c2)(Cc2cccc(CNC34CC5CC(CC(C5)C3)C4)c2)Cc2cccc(CNC34CC5CC(CC(C5)C3)C4)c2)c1 (stereo not given) | -29.5% [42 µM] (active) |
| O=C(Cc1ccccc1)Nc1cccc(N=Cc2ccccc2O)c1 | 100% (inactive) |
| CNC(=O)c1cc(Oc2ccc3nc(NC(=O)Nc4ccc(F)cc4F)sc3c2)ccn1 | 98.3% (inactive) |
| NC(=O)NCC1CCCCC1 | 91.3% (inactive) |
| C1=CC2(C=C1)OC21CCC2(C=CC3(C2)OC3C2CCCCC2)CC1 (stereo not given) | 105% (inactive) |
| Fc1cccc(F)c1C#Cc1ccc2cccnc2c1 | 74.6% (inactive) |
| CC1=C(C(=O)OCC2CCN(C(=O)OC(C)(C)C)CC2)[C@H](c2cccc(Br)c2)C2=C(CC(C)(C)CC2=O)N1 | -17.1% (active) |
| COc1ccc2[nH]c(-c3ccccc3)c(/C=C(\C#N)S(=O)(=O)c3ccccc3)c2c1 | 1.53% (active) |

Reference: PubChem BioAssay (NCI)
